From PubChem
Shn3 3UTR inh: reduction of Shn3 3'UTR firefly luciferase signal, primary screen, Schnurri-3 inhibitor project, cell-based, Clone20 osteoblasts, set 2. Clone20 osteoblast Shn3 3'UTR firefly luciferase, 24 h. inhibition, % at 12.5 µM. 360,000 tested, 0.52% active. AID 588674, 2011;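 active means mean inhibition of at least 75% with every replicate also reaching 75%; inconclusive means mean inhibition at least 75% but some replicate below; inactive means mean inhibition below 75%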
KKLEB tox: cytotoxicity in KKLEB CF airway cells, primary screen, cytotoxicity control for CF NF-kB inhibitor project, cell-based, uHTS, fluorescence assay plates | activity change (cytotoxicity), % at 5 µM | 360,000 tested, 0.36% active | KKLEB CF airway cells viability, ATPlite luminescence, overnight; active compounds read low; cells stimulated with P. aeruginosa culture filtrate;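 active means corrected activity change at or below -50% at 5 µM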
TRPM1 prom inh: inhibitors of MITF-dependent TRPM1 promoter reporter, primary screen, cell-based, SK-MEL-5, single point, luciferase | SK-MEL-5 TRPM1 promoter luciferase, 24 h | inhibition, % at 12.5 µM | 330,000 tested, 0.83% active | AID 488899, 2010;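 active means mean inhibition across replicates of 60% or more, whatever share of single replicates reaches that level; inconclusive means some that reach 60%, reason not given; inactive means mean inhibition across replicates below 60%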
HIF-2a block: HIF-2a reporter inhibitors, primary screen, luminescence, 786-0 RCC cells. 786-0 RCC cells HIF-2a reporter, luciferase luminescence, overnight. inhibition, % at 18.8 µM. 360,000 tested, 0.72% active. AID 624352, 2012;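 active means inhibition of the luminescence signal of 40% or more relative to plate controls, in a single-dose primary screen at 18.75 µM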
Peg3 promoter: Peg3 promoter-driven luciferase inhibitors, primary screen, cell-based, HeLa, luciferase luminescence; AID 588405, 2011; inhibition, % at 20 µM; HeLa PEG-Prom luciferase reporter, overnight; 360,000 tested, 1.7% active;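 active means inhibition of at least 50% at 20 µM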
CF NFkB inh: inhibitors of PAF-induced NF-kB signaling, primary screen, cell-based, GFP fluorescence, uHTS; 360,000 tested, 0.86% active; KKLEB NF-kB-GFP reporter, GFP fluorescence overnight; AID 588850, 2011; inhibition, % at 5 µM;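 active means at least 50% inhibition at 5 µM, scaled per plate between neutral and stimulator controls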;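 further: PAF is a Pseudomonas aeruginosa culture filtrate used as stimulus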
A number is an active result; – = inactive; ? = inconclusive; · = no result shown. Most compounds without a hit are left out; they make up all but 2.8% or so of the library.

SMILES | Shn3 3UTR inh | KKLEB tox | TRPM1 prom inh | HIF-2a block | Peg3 promoter | CF NFkB inh
Cc1ccc(C(=O)NCC#N)cc1 | – | – | – | – | – | –
CC(C)N(Cc1ccccc1)C(=O)COC(=O)c1cnc(Cl)c(Cl)c1 | – | – | – | – | 83 | –
O=C(O)CCCCNCc1ccccc1 | – | – | – | – | – | –
COc1ccc(CC(N)c2csc(Nc3ccccn3)n2)cc1 (configuration not stated) | – | – | · | – | – | –
Cc1cc(C)n(CC(O)Cn2c3ccc(Cl)cc3c3cc(Cl)ccc32)c(=O)n1 (configuration not stated) | – | – | – | – | – | –
Cc1[nH]c2ccccc2c1C1=CC(=O)C=CC1=O | – | – | – | – | 76.1 | 73.8
Cc1ccc(S(=O)(=O)N2[C@@H](c3ccccc3F)C(C(=O)O)=CC[C@H]2c2ccc(Cl)c(Cl)c2)cc1 | – | – | – | – | – | –
COc1ccc2nc(N3CCCCC3)c(/C=C3\SC(=S)NC3=O)cc2c1 | – | – | – | – | – | –
O=C1[C@@H]2Cc3c([nH]c4ccccc34)C(c3cccc(Br)c3)N2C(=O)CN1C1CCN(Cc2ccccc2)CC1 (some centres not stated) | – | – | – | – | 96 | –
Cc1nn(-c2ccc(N3CCOCC3)nn2)c(C)c1CCC(=O)Nc1ccc(F)cc1 | – | – | – | – | – | –
S=C(SSC(=S)N1CCOCC1)N1CCOCC1 | 90 | – | · | – | – | –
CC(C)(O)C#Cc1ccc(N2C(c3ccsc3)=Cc3ccc(F)cc3C2c2c[nH]c3ccc(C#N)cc23)cc1 (configuration not stated) | · | · | · | – | · | ·
CCCCCCCN(C(=O)CCl)c1cccc(C)c1 | – | -87.4 | – | – | – | 78.2
CN1CCN(C2=C(NS(=O)(=O)c3cccs3)C(=O)c3ccccc3C2=O)CC1 | – | – | 76.6 | – | – | –
O=C1c2ccccc2C(=O)c2c1cccc2N(CCO)CCO | – | – | – | – | – | –
COc1ccc(-n2nnnc2-c2cnc(N3CCCC3)nc2C(F)(F)F)cc1 | 87.5 | – | – | – | – | –
COc1ccccc1N(C)S(=O)(=O)c1ccc(C(=O)Nc2ncc(C)s2)cc1 | – | – | – | – | – | –
COC(=O)c1sccc1NC(=O)c1c(F)c(F)c(F)c(F)c1F | – | – | · | – | 67 | –
COc1cc(OC)c(OC)cc1CNC(=O)c1ccc(S(=O)(=O)N2CCCCC2)cc1 | – | – | – | – | – | –
Brc1ccc(OCc2ccccc2)c(CNCc2ccncc2)c1 | – | – | – | – | 51 | –
CC(C)OC(=O)c1ccccc1C(=O)c1ccc(N)c([N+](=O)[O-])c1 | – | – | – | – | – | –
O=C(NCC1CCCO1)C(c1cccs1)N(Cc1ccccc1Cl)C(=O)c1ccc(-c2ccccc2)[nH]1 (configuration not stated) | – | – | – | – | 80 | –
COc1ccc(C)cc1S(=O)(=O)N1CCCC(C(=O)NCc2ccccn2)C1 (configuration not stated) | – | – | – | – | – | –
COc1cc(OC)c2nc(C)c3c(c2c1)N(c1ccc(O)cc1)CC3 | – | – | – | – | 65 | –
COCc1c(C(=O)Nc2cccc(S(=O)(=O)N3CCCCC3)c2)oc2ccccc12 | 85.6 | – | – | – | – | –
SMILES | Shn3 3UTR inh | KKLEB tox | TRPM1 prom inh | HIF-2a block | Peg3 promoter | CF NFkB inh
CCCN(CCC)Cc1c(C(=O)N/N=C/C(C)=C\c2ccco2)nnn1-c1nonc1N | – | – | 69 | – | – | –
CN(Cc1ccccc1)C1=CC(=[N+]2CCCC2)CC(C)(C)C1 | 88 | – | 77 | – | – | –
Nc1ncnc2c1ncn2[C@@H]1O[C@H](CO)C[C@H]1O | – | – | – | – | – | –
COc1ccc(N=Cc2cc(Cc3ccccc3Cl)cc([N+](=O)[O-])c2O)cc1OC | – | – | – | – | – | –
CCCCNC(=O)C[C@@H]1C[C@@]2(C(=O)OC)CCCCC=C2N(Cc2ccc3c(c2)OCO3)C1=O | · | · | · | – | · | ·
CC[C@]1(C(=O)OC)[C@H]2C(=O)N(Cc3ccccc3)C(=O)[C@H]2[C@H]2CN=C(SCc3ccc(C(=O)OC)cc3)N21 | – | – | – | – | – | –
CSc1cccc(NS(=O)(=O)c2ccc3c(c2)CCN3C(C)=O)c1 | 88.8 | – | – | – | – | –
COCCOc1nc2c(c(=O)n(C)c(=O)n2C)n1Cc1cccc(OC)c1 | 87 | – | – | – | – | –
CN(C(=O)c1ccncc1)c1ccccc1 | – | – | – | – | – | –
O=C(/C=C1\NC2(CCCC2)Cc2ccccc21)C(=O)N/N=C/c1ccccc1O | 91.4 | – | – | – | – | 51.3
O=C(CSc1ncnc2c1nnn2Cc1ccccc1)NC1CCCC1 | – | – | – | – | – | –
CCN(C[C@H]1N[C@@](C)(C(=O)OC)[C@H]2C(=O)N(Cc3ccccc3)C(=O)[C@@H]12)C(=O)Nc1ccc(Cl)cc1 | – | – | – | – | – | –
O[C@@H]1CN(CC2CCCCC2)[C@@H](c2ccc(Cl)cc2)C[C@H]1n1cc(-c2ccc(F)cc2)nn1 | – | – | · | – | – | –
Cc1ccc(SCCC(=O)NNC(=O)c2ccccc2F)cc1 | – | – | – | – | – | –
CNC(=S)N1N=C(c2ccc(C)cc2)CC1c1ccc(N(C)C)cc1 (configuration not stated) | – | – | – | – | – | –
O=C1NC[C@H](CCCCN2CCN(CC3CCCCC3)C(=O)C2=O)N(Cc2ccccc2)C1=O | · | · | · | – | · | ·
COc1ccc(Br)cc1/C=C/C(=O)Nc1ccc2ccccc2c1 | – | – | – | – | – | –
